Most compounds without a hit are left out; they make up all but 19% or so of the library.
HepG2 tox: kills HepG2 cells in TGF-b inhibitor counter-screen; HepG2 CAGA-GFP viability, ATP luminescence, 18 h; Potency, µM (titrated, usually from 46.1 µM), inactives show at the highest dose activity change, negative = cytotoxicity, hits mostly cytotoxic; actives 0.76% (n = 410,000); also: potency is read from the fitted curve at half-maximal effect
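HepG2 CAGA-GFP cells (1000/well, DMEM with 1% FBS) received compound, then TGF-beta at 500 pg/mL final, and were incubated 18 hours at 37 degrees C. Viability was read by CellTiter-Glo luminescence. Media-only wells were set as complete cell-killing and DMSO as no toxicity.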
TDP1 block: TDP1 (human) enzyme inhibition. recombinant TDP1, AlphaScreen DNA substrate cleavage. Potency, µM (series often up to 130 µM), inactives show top-dose activity change, negative = inhibition, hits mostly inhibitors. actives 0.28% (n = 350,000). AID 485290; also: potency is read from the fitted curve at half-maximal effect; % is scaled to controls: 0 for no effect and ±100 for the full control effect; nearly all actives have a fitted effect of over 40% in size
Target sequence (Q9NUW8 whole entry, looked up): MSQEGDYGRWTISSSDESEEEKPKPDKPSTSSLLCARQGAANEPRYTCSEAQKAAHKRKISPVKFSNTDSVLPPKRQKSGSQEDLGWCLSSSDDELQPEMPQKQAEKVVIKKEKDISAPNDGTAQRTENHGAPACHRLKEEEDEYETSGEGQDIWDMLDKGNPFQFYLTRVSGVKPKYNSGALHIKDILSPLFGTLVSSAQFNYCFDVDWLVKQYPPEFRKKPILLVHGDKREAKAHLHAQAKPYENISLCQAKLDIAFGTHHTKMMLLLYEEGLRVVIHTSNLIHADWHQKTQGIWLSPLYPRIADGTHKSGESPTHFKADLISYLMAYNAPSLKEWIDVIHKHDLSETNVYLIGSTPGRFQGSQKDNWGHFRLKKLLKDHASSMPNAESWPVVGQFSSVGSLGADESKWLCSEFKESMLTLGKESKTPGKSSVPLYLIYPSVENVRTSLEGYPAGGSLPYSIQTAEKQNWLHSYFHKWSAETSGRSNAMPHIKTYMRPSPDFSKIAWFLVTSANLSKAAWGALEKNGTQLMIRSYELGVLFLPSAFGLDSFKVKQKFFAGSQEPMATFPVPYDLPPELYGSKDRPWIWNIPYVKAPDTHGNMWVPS
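E. coli-derived human Tdp1, 1 nM final. Cpd preinc 15 min RT; substrate 15 nM final, 5 min RT; AS bead mix 10 ug/ml final, 10 min RT. Signal loss = tyrosine-FITC cleavage. No-enzyme wells = max signal.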
TGFb inhibitor: blocks TGF-b signaling. HepG2 CAGA-GFP TGF-b/SMAD3 reporter, GFP fluorescence, 18 h; TGF-beta stimulated, 500 pg/mL final. Potency, µM (top dose mostly 46.1 µM), for inactives: at the top dose activity, negative = inhibition, usual class: inhibitors. actives 1.2% (n = 410,000). AID 588855; also: potency is read from the fitted curve at half-maximal effect; % is scaled to controls: 0 for no effect and ±100 for the full control effect; nearly all actives have a fitted effect of over 65% in size
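GFP signal (ex488/em500-530) from TGF-beta-stimulated HEPG2 CAGA-GFP cells, 500 pg/mL final, 18 h at 37 degrees C in DMEM plus 1% FBS, normalized to unstimulated and DMSO-stimulated controls.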
DT40 TDP1 no CPT: qHTS for Inhibitors of human tyrosyl-DNA phosphodiesterase 1 (TDP1): qHTS in cells in absence of CPT; DT40 Tdp1-/- hTDP1 cells, no CPT, ATP luminescence, 48 h; Potency, µM (highest dose often 46.2 µM), for inactives: top-dose activity change, negative = growth inhibition, actives largely listed as inhibitors; actives 15% (n = 420,000); AID 686978, 2013; also: potency is read from the fitted curve at half-maximal effect; % is scaled to controls: 0 for no effect and ±100 for the full control effect; nearly all actives have a fitted effect of over 55% in size
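Cells were dispensed at 400 per well, compounds added by pin tool, plates incubated ≥48 hr at 37 °C, then CellTiter-Glo added for 30 min at room temperature before luminescence reading. Line: DT40 Tdp1-/- complemented with hTDP1; camptothecin omitted.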
IL1B secr inh: inhibitors of inflammasome signaling (IL-1 beta secretion) | activity change, % at 57.5 µM | THP-1 LPS/ATP IL-1B secretion, AlphaLISA, 16 h; active compounds read low | AID 743279 | actives 4.7% (n = 360,000); in the data active = activity change below about -50%; inconclusive = mostly about -30% to -49%; also: % is scaled to controls: 0 for no effect and ±100 for the full control effect
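THP-1 cells pretreated 1 hr with compounds (up to 57.5 uM final), then stimulated with LPS (250 ng/mL final) plus ATP (1.25 mM final); secreted IL-1B measured by AlphaLISA after 16 hr, decreased signal indicating inhibition.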
TDP1 cell CPT: growth inhibition of DT40 Tdp1-/-;hTDP1 cells with camptothecin (screen for TDP1 inhibitors); actives 12% (n = 420,000); Potency, µM (highest dose often 46.2 µM), without a hit: top-dose activity change, negative = growth inhibition, usual class: inhibitors; chicken DT40 Tdp1-/-;hTDP1 cells + 20 nM CPT, ATP luminescence, 48 h; also: potency is read from the fitted curve at half-maximal effect; % is scaled to controls: 0 for no effect and ±100 for the full control effect; nearly all actives have a fitted effect of over 55% in size
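Chicken DT40 Tdp1-/- cells complemented with human TDP1, 400 cells/well, exposed to compounds plus 20 nM camptothecin for at least 48 h at 37 C; viability read as ATP content by CellTiter-Glo luminescence.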
* hit, by the source's call; ? = inconclusive; / = no result shown; [ ] = another dose, or the depositor's remark. Unless noted, calls follow the shape of the dose curve; as a rule, active = well fitted curve in the direction sought with a large enough effect; inconclusive = small, poorly fitted or top-dose-only effect, or another doubt; inactive = no such curve, though single readings can be large; an effect the other way counts as inactive or inconclusive.

SMILES	HepG2 tox	TDP1 block	TGFb inhibitor	DT40 TDP1 no CPT	IL1B secr inh	TDP1 cell CPT
Cn1c(-c2ccc(Br)cc2)cnc1NCc1cccnc1	-1%	4%	1%	-12%	14	-14%
CCc1cccc(NC(=O)Cn2nc(-c3ccc(OC)cc3)ccc2=O)c1	-32%	7%	2%	?	/	-30%
CCN(C(=O)COC(=O)CCC(=O)c1ccc(C)cc1)c1c(N)n(Cc2ccccc2)c(=O)[nH]c1=O	-33%	/	11%	-29%	-4	?
Fc1ccc(Cn2cc(C(=S)N3CCOCC3)c3ccccc32)cc1	-18%	/	1%	?	2	?
COc1ccccc1CNC(=O)Cc1c(C)c2c(cc(C)c3c(C)c(C)oc32)oc1=O	-24%	-2%	-16%	0%	/	-4%
O=C(C=Cc1cccs1)c1cccs1	-18%	/	-26%	26µM*	-26	?
O=C1CCCc2cc(S(=O)(=O)N3CCCC(C(=O)Nc4ccc(F)c(Cl)c4)C3)ccc2N1 (configuration not stated)	-37%	-4%	-13%	/	/	/
CCOC(=O)C(=O)N(C)c1c(CC)nc2c(OCc3cc(Cl)cc(Cl)c3)cccn12	-41%	/	-9%	21µM*	-14	18µM*
O=C(CSc1nc2ccccc2nc1Cc1ccccc1)Nc1ccccc1C(F)(F)F	-3%	3%	2%	-12%	/	-23%
Cc1[nH]c2ccccc2c1SCCNC(=O)c1ccccc1F	-24%	9%	?	?	/	?
COc1ccc(CC(N)c2csc(Nc3ccc(S(C)(=O)=O)cc3)n2)cc1 (configuration not stated)	-17%	/	-3%	23µM*	-14	?
CCOC(=O)c1ccc(NC(=O)c2ccc(NS(C)(=O)=O)cc2)cc1	-14%	2%	0%	?	-6	?
CCC1(C)Cc2c(sc3nc(SC)n(-c4ccc(C)cc4)c(=O)c23)CO1 (configuration not stated)	-6%	/	?	15µM*	/	?
Nc1sc2c(c1C(=O)c1ccc(Cl)cc1)CCCC2	/	21%	/	/	/	/
COc1ccc2nc(-c3cccc(N)c3)[nH]c2c1	-27%	-10%	-1%	23µM*	-28	?
CCOC(=O)c1ccc(NC(=O)C2CCN(S(=O)(=O)CC)CC2)cc1	-3%	2%	4%	-28%	-14	-17%
COc1ccc(C)cc1NC(=O)Nc1ccccc1OCc1cc(=O)n2ccccc2n1	-14%	3%	14%	?	/	?
Cc1sc2ccccc2c1CNC[C@H]1O[C@@H](n2cnc(C(N)=O)n2)[C@H](O)[C@@H]1O	7%	/	3%	-2%	-3	8%
CC(C)Cc1ccc(C(C)C(=O)Nc2cccnc2)cc1 (configuration not stated)	-29%	/	-15%	3.7µM*	46	2.3µM*
Cc1cc2oc(C(=O)Nc3sc4c(c3C(=O)NCc3ccccc3)CCCC4)cc(=O)c2cc1C	1%	-2%	26%	1%	/	3%
CCC(=O)N1CCCc2cc(S(=O)(=O)N3CCN(c4ncccn4)CC3)ccc21	-3%	1%	-5%	?	-1	15µM*
COc1ccc(CCNC(=O)Oc2ccccc2)cc1OC	0%	/	-17%	-16%	0	-6%
